Our source for the AC50 and outcome values is PubChem BioAssay (EPA / NIEHS).

Inconclusive results are not listed. Active and inactive are the calls of the source. Rule for the calls: active = hit-call score of the fitted dose curve at least 0.9, where 1 is the maximum; inconclusive = response in the unintended direction; inactive = score below 0.9.

Experiment [1] concerns the target human CYP2C9, CYP2C9 (gene 1559) (UniProt P11712). The experiment is described as follows: NVS_ADME_hCYP2C9: NovaScreen (NVS) CYP450-related Enzyme Activity (ADME) Assay for human CYP2C9 (AID 2283108). In a few lines:
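Cell-free assay of recombinant human CYP2C9 produced in Sf9 cells, with enzyme activity read by fluorescence intensity 0.75 h after compound addition. Loss of signal versus an acetonitrile negative control indicates inhibition. Primary screen used 10 uM in duplicate; actives were retested in concentration series.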

Experiment [2] concerns the target Cytochrome P450 2C19 (Homo sapiens) (UniProt P33261). The experiment is described as follows: NVS_ADME_hCYP2C19: NovaScreen (NVS) CYP450-related Enzyme Activity (ADME) Assay for human CYP2C19 (AID 2283113).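 For AC50: potency for inhibition seen as loss of fluorescent signal.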 In a few lines: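 Fluorescence intensity was measured 1 hour after chemicals were added to insect-cell-derived recombinant CYP2C19 with fluorogenic substrate. Decreased signal versus acetonitrile control was taken as reduced enzyme activity; initial testing used 10 uM in duplicate.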

Experiment [3] has as its target human Acid Phosphatase 1 (ACP1), ACP1 (gene 52) (UniProt P24666). The experiment is described as follows: NVS_ENZ_hACP1: NovaScreen (NVS) Enzymatic Assay for human Acid Phosphatase 1 (ACP1) (AID 2283136). In a few lines:
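Recombinant enzyme expressed in Sf9 cells, tested cell-free; activity read by fluorescence with electrophoretic mobility shift separation of substrate and product, 1.5 h after dosing. Primary screen in duplicate at 25 uM, actives then run in concentration series; loss of signal versus DMSO.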

The target in experiment [4] is human AKT serine/threonine Kinase 1 (AKT1), AKT1 (gene 207) (UniProt P31749). The experiment is described as follows: NVS_ENZ_hAKT1: NovaScreen (NVS) Enzymatic Assay for human AKT serine/threonine Kinase 1 (AKT1) (AID 2283138). In a few lines: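 Cell-free recombinant enzyme with substrate; activity read by fluorescence intensity after electrophoretic mobility shift separating substrate from product, 1 h after dosing. Single-concentration duplicates at 25 uM, then singleton concentration-response up to 50 uM; loss of signal versus DMSO.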
Sequence of human AKT serine/threonine Kinase 1 (AKT1), AKT1 (gene 207) (P31749 whole entry, looked up): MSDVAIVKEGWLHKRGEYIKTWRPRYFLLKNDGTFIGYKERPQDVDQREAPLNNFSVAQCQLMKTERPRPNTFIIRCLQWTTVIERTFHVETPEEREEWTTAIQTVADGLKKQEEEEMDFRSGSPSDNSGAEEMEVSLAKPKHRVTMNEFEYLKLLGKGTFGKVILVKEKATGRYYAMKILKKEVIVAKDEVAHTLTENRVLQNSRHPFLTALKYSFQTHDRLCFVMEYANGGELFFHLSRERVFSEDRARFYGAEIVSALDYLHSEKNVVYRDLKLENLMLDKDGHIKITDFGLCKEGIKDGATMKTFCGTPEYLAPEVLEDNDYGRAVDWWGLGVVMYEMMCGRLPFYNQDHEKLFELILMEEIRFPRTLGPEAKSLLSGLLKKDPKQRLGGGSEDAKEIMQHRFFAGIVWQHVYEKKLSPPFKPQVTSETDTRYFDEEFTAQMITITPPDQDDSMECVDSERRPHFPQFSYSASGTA

The target in experiment [5] is human Caspase 5 (CASP5), CASP5 (gene 838) (UniProt P51878). The experiment is described as follows: NVS_ENZ_hCASP5: NovaScreen (NVS) Enzymatic Assay for human Caspase 5 (CASP5) (AID 2283137). In a few lines: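 Recombinant E. coli-expressed human caspase 5 in a cell-free enzyme assay; fluorescence intensity read 2 hours after chemical dosing. Single-concentration duplicate screen at 25 uM, then concentration-response up to 50 uM for hits; DMSO negative control.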
Sequence of human Caspase 5 (CASP5), CASP5 (gene 838) (P51878 whole entry, looked up): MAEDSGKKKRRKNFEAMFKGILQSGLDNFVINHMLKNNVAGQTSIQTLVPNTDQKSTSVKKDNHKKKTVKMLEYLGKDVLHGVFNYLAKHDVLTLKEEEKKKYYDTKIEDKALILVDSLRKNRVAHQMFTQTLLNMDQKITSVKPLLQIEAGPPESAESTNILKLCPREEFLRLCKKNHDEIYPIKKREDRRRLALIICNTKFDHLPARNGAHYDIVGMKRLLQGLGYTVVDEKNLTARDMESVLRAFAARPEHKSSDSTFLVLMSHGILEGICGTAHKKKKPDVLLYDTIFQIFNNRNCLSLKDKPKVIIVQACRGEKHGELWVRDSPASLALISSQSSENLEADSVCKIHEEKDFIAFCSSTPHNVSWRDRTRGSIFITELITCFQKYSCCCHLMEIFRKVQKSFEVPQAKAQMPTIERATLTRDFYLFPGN

In experiment [6] the target is human Beta-secretase (BACE), BACE1 (gene 23621) (UniProt P56817). The experiment is described as follows: NVS_ENZ_hBACE: NovaScreen (NVS) Enzymatic Assay for human Beta-secretase (BACE) (AID 2283140).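 Note: hits are inhibitors that reduce fluorescent substrate signal versus DMSO.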 In a few lines:
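Cell-free fluorescence-intensity assay of recombinant BACE1 expressed in SF9 cells, read 1 hour after dosing. Loss of signal indicates reduced protease activity, fitted relative to DMSO negative control. Primary screen at 25 uM in duplicate; actives followed in concentration series.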

Experiment [7] deals with human Caspase 4 (CASP4), CASP4 (gene 837) (UniProt P49662). The experiment is described as follows: NVS_ENZ_hCASP4: NovaScreen (NVS) Enzymatic Assay for human Caspase 4 (CASP4) (AID 2283143). In a few lines: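 The cell-free assay used E. coli-expressed enzyme with a fluorogenic substrate, read 2 h after dosing. Signal loss was scored versus DMSO. Screening was in duplicate at 25 uM, then singleton concentration-response up to 50 uM.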
Sequence of human Caspase 4 (CASP4), CASP4 (gene 837) (P49662 whole entry, looked up): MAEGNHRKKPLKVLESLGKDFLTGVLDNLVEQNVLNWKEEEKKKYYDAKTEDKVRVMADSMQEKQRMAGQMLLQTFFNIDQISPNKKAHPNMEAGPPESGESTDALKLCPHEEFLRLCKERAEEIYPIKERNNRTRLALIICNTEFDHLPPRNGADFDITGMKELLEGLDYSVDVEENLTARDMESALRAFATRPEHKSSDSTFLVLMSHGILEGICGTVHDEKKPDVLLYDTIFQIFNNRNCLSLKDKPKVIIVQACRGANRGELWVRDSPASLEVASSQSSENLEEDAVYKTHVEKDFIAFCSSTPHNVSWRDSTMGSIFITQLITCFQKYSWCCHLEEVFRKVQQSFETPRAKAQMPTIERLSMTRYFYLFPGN

Sequence of human Acid Phosphatase 1 (ACP1), ACP1 (gene 52) (P24666 whole entry, looked up): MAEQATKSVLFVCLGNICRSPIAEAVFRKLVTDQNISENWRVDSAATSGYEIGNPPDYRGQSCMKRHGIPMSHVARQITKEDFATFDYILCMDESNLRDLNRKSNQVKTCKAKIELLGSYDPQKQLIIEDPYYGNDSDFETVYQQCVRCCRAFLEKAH
Sequence of human CYP2C9, CYP2C9 (gene 1559) (P11712 whole entry, looked up): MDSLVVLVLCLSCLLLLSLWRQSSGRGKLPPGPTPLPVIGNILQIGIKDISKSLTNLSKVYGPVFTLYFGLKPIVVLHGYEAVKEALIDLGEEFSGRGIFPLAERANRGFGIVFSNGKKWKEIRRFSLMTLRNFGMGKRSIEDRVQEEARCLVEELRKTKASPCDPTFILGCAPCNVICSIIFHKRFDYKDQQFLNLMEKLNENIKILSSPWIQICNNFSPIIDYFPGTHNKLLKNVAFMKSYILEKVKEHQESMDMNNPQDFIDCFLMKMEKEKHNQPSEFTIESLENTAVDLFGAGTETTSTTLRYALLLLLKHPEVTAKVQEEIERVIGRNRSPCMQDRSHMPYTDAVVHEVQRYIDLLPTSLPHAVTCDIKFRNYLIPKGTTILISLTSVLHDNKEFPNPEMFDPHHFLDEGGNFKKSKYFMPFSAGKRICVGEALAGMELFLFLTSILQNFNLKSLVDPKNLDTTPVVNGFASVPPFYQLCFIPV
Sequence of human Beta-secretase (BACE), BACE1 (gene 23621) (P56817 whole entry, looked up): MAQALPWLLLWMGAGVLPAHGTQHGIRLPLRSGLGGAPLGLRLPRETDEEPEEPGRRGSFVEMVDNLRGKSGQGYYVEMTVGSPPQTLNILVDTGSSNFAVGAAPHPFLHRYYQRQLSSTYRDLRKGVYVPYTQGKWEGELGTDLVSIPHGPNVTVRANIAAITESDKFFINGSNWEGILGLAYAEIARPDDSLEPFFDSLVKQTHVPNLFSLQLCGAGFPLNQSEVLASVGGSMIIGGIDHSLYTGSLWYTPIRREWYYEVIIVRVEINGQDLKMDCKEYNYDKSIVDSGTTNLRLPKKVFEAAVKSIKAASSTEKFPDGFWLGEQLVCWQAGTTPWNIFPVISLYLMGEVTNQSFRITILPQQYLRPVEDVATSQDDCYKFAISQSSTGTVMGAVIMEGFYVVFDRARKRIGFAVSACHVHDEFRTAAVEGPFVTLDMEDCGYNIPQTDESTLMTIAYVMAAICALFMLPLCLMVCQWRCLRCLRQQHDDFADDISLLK

As to `Cc1ccc(N)cc1O`, the AC50 is 5.95 µM (active) in experiment [1] and 7.57 µM (active) in experiment [2]. Moreover, the call in experiment [3] and in experiment [4] was inactive.
As for `O=P(OC(CCl)CCl)(OC(CCl)CCl)OC(CCl)CCl`, the outcome in experiment [1], in experiment [3] and in experiment [5] was inactive. The AC50 in experiment [2] is 6.38 µM (active); in experiment [6], 8.73 µM (active).
Consider `O=C(OC[C@H]1O[C@@H](OC(=O)c2cc(O)c(O)c(OC(=O)c3cc(O)c(O)c(O)c3)c2)[C@H](OC(=O)c2cc(O)c(O)c(OC(=O)c3cc(O)c(O)c(O)c3)c2)[C@@H](OC(=O)c2cc(O)c(O)c(OC(=O)c3cc(O)c(O)c(O)c3)c2)[C@@H]1OC(=O)c1cc(O)c(O)c(OC(=O)c2cc(O)c(O)c(O)c2)c1)c1cc(O)c(O)c(OC(=O)c2cc(O)c(O)c(O)c2)c1`, for which the AC50 in experiment [1] is 3.05 µM (active); in experiment [2], 2.34 µM (active); in experiment [5], 0.136 µM (active); in experiment [6], 3.11 µM (active).
Consider `CCc1cc(SCc2sc(-c3ccc(C(F)(F)F)cc3)nc2CN2CCN(c3ccc(OC)cc3)CC2)ccc1OCC(=O)O`, for which the molecule was called inactive in experiment [1] and in experiment [7]. The AC50 in experiment [5] was 2.35 µM (active).
As for `Oc1ccc2c(c1)-c1ccccc1C2`, the AC50 was 3.72 µM (active) in experiment [1], 5.99 µM (active) in experiment [2] and 36.1 µM (active) in experiment [5].
In the case of `O=C(O)c1cccc(N(Cc2cccnc2)c2ccc(OC(F)F)c(OC(F)F)c2)c1`, the values for the half-maximal activity concentration (AC50) in experiment [1] and in experiment [2] were 6.14 µM (active) and 4.98 µM (active), respectively.
Consider `CCOC(=O)COc1ccc2c(c1)CC(NCC(O)c1cccc(Cl)c1)CC2` (centres undefined), for which the AC50 in experiment [2] was 5.22 µM (active).
Consider `CC(C)=CCCC(C)=CC=O`, for which the result in experiment [2] was inactive.
For `Nc1nc2ncc(CNc3ccc(C(=O)N[C@@H](CCC(=O)O)C(=O)O)cc3)nc2c(=O)[nH]1`, the result in experiment [3] was inactive.

Usually AC50 stands for the concentration giving half of the maximal activity seen.
